According to the supplement of paper PMC9694430:
Counter-ions that a name gives are not always drawn.

Tests used:
Test in all cases: thermal shift delta Tm vs DMSO control; higher = stronger stabilization (binding)
Conditions in all cases: 12.5 µM; protein concentration 2 µM
[1] = test system: LOC_OS04G57630-cb004
Method in brief: (§1)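 The melting temperature shift given here is a triplicate mean, measured against protein that received only DMSO. Melting temperatures came from Boltzmann fits of differential scanning fluorimetry data on E. coli-expressed, purified rice kinase domain constructs. Each 19.5 μl well contained 2 μM kinase, 100 mM potassium phosphate pH 7.5, 150 mM NaCl, 10% glycerol, 5 × SYPRO Orange and compound in DMSO. Plates were scanned from 25°C to 95°C at 0.05°C/s.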

[2] = test system: LOC_OS05G07850-cb002
Method in brief: as §1

[3] = test system: LOC_OS05G16824-cb004
Method in brief: as §1

[4] = test system: LOC_OS05G28520-cb001
Method in brief: as §1

[5] = test system: LOC_OS05G30820-cb001
Method in brief: as §1

[6] = test system: LOC_OS05G43570-cb004
Method in brief: as §1

[7] = test system: LOC_OS06G16330-cb003
Method in brief: as §1

[8] = test system: T1, LOC_OS06G22820-cb001
T1 sequence (whole entry): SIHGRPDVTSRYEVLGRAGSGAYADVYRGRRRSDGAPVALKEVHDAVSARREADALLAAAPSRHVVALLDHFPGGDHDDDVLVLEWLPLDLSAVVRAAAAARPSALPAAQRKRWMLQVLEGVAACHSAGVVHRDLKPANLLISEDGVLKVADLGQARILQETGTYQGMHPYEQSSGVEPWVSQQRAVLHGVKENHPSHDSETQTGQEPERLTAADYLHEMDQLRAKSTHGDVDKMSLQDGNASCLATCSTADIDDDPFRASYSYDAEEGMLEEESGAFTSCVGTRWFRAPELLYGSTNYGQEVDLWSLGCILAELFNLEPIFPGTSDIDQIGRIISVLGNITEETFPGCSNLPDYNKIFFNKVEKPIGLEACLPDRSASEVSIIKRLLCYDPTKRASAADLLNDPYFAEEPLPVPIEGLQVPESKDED
Method in brief: as §1

[9] = test system: LOC_OS07G06570-cb004
Method in brief: as §1

[10] = test system: LOC_OS07G07230-cb001
Method in brief: as §1

Sequence of LOC_OS06G16330-cb003 (as listed by the source): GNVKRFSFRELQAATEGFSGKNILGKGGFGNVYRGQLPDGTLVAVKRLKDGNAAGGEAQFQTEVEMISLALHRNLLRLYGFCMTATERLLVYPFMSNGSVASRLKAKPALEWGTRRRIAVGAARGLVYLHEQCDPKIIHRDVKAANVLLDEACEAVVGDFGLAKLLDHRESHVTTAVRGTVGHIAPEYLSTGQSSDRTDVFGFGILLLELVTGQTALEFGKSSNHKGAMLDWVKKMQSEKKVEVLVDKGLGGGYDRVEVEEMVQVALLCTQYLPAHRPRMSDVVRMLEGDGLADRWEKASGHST

## COc1cccc(-c2cc(=O)c3ccccc3o2)c1N
[1]
  thermal shift delta Tm: -0.72 °C
[2]
  thermal shift delta Tm: 0.19 °C
[3]
  thermal shift delta Tm: -2.84 °C
[4]
  thermal shift delta Tm: 0.24 °C
[5]
  thermal shift delta Tm: 0.41 °C
[6]
  thermal shift delta Tm: 0.15 °C
[7]
  thermal shift delta Tm: -0.2 °C
[8]
  thermal shift delta Tm: 0.44 °C
[9]
  thermal shift delta Tm: 0.29 °C
[10]
  thermal shift delta Tm: 0.35 °C

## N=C(N)NC(=N)NCCc1ccccc1 [Phenformin HCl]
[1]
  thermal shift delta Tm: 0.25 °C
[2]
  thermal shift delta Tm: -0.02 °C
[3]
  thermal shift delta Tm: -6.46 °C
[4]
  thermal shift delta Tm: 0.39 °C
[5]
  thermal shift delta Tm: 0.48 °C
[6]
  thermal shift delta Tm: 0.27 °C
[7]
  thermal shift delta Tm: -0.35 °C
[8]
  thermal shift delta Tm: 0.41 °C
[9]
  thermal shift delta Tm: 0.53 °C
[10]
  thermal shift delta Tm: -0.03 °C

## CNC(=O)Nc1ccc(-c2nc(N3CC4CCC(C3)O4)c3cnn(C4CCC5(CC4)OCCO5)c3n2)cc1
[1]
  thermal shift delta Tm: 0.62 °C
[2]
  thermal shift delta Tm: 0.66 °C
[3]
  thermal shift delta Tm: -1.09 °C
[4]
  thermal shift delta Tm: 0.58 °C
[5]
  thermal shift delta Tm: 0.69 °C
[6]
  thermal shift delta Tm: 0.65 °C
[7]
  thermal shift delta Tm: -0.11 °C
[8]
  thermal shift delta Tm: 0.61 °C
[9]
  thermal shift delta Tm: 0.67 °C
[10]
  thermal shift delta Tm: 0.15 °C

## O=C1NC(=O)/C(=C/c2ccc3nccc(-c4ccncc4)c3c2)S1
[1]
  thermal shift delta Tm: 1.23 °C
[2]
  thermal shift delta Tm: 8.62 °C
[3]
  thermal shift delta Tm: 0.06 °C
[4]
  thermal shift delta Tm: 0.11 °C
[5]
  thermal shift delta Tm: 0.15 °C
[6]
  thermal shift delta Tm: 0.36 °C
[7]
  thermal shift delta Tm: 3.51 °C
[8]
  thermal shift delta Tm: 0.22 °C
[9]
  thermal shift delta Tm: 1.03 °C
[10]
  thermal shift delta Tm: 0.79 °C

## CC(C)=CC[C@@H](O)C1=CC(=O)c2c(O)ccc(O)c2C1=O [Shikonin]
[1]
  thermal shift delta Tm: -1.93 °C
[2]
  thermal shift delta Tm: -1.47 °C
[3]
  thermal shift delta Tm: -0.18 °C
[4]
  thermal shift delta Tm: 1.58 °C
[5]
  thermal shift delta Tm: 0.18 °C
[6]
  thermal shift delta Tm: 0.09 °C
[7]
  thermal shift delta Tm: -1.68 °C
[8]
  thermal shift delta Tm: -0.26 °C
[9]
  thermal shift delta Tm: 7.3 °C
[10]
  thermal shift delta Tm: 0.21 °C

## COc1cc(Nc2c(C#N)cnc3cc(OCCCN4CCN(C)CC4)c(OC)cc23)c(Cl)cc1Cl [Bosutinib (SKI-606)]
[1]
  thermal shift delta Tm: -0.3 °C
[2]
  thermal shift delta Tm: 0.13 °C
[3]
  thermal shift delta Tm: -0.71 °C
[4]
  thermal shift delta Tm: 0.48 °C
[5]
  thermal shift delta Tm: 0.5 °C
[6]
  thermal shift delta Tm: 0.48 °C
[7]
  thermal shift delta Tm: -0.26 °C
[8]
  thermal shift delta Tm: 0.74 °C
[9]
  thermal shift delta Tm: 0.61 °C
[10]
  thermal shift delta Tm: 0.26 °C

## Cc1c(NC(=O)c2ccc(C(C)(C)C)cc2)cccc1-c1cn(C)c(=O)c(Nc2ccc(C(=O)N3CCOCC3)cc2)n1
[1]
  thermal shift delta Tm: 0.37 °C
[2]
  thermal shift delta Tm: 0.29 °C
[3]
  thermal shift delta Tm: 0.48 °C
[4]
  thermal shift delta Tm: 0.5 °C
[5]
  thermal shift delta Tm: 0.18 °C
[6]
  thermal shift delta Tm: 0.64 °C
[7]
  thermal shift delta Tm: 0.07 °C
[8]
  thermal shift delta Tm: 0.84 °C
[9]
  thermal shift delta Tm: 1.05 °C
[10]
  thermal shift delta Tm: -0.21 °C

## C#Cc1cccc(Nc2ncnc3cc4c(cc23)OCCOCCOCCO4)c1 [Icotinib]
[1]
  thermal shift delta Tm: 1.01 °C
[2]
  thermal shift delta Tm: 8.46 °C
[3]
  thermal shift delta Tm: -0.7 °C
[4]
  thermal shift delta Tm: 0.87 °C
[5]
  thermal shift delta Tm: 0.31 °C
[6]
  thermal shift delta Tm: 0.43 °C
[7]
  thermal shift delta Tm: 3.06 °C
[8]
  thermal shift delta Tm: 0.81 °C
[9]
  thermal shift delta Tm: 1 °C
[10]
  thermal shift delta Tm: 0.07 °C

## Oc1c2ccccc2c2c3c(cccc13)N=N2
[1]
  thermal shift delta Tm: 2.27 °C
[2]
  thermal shift delta Tm: 9.83 °C
[3]
  thermal shift delta Tm: 9.67 °C
[4]
  thermal shift delta Tm: 0.7 °C
[5]
  thermal shift delta Tm: 1.62 °C
[6]
  thermal shift delta Tm: 1 °C
[7]
  thermal shift delta Tm: 5.84 °C
[8]
  thermal shift delta Tm: 0.87 °C
[9]
  thermal shift delta Tm: 1.14 °C
[10]
  thermal shift delta Tm: -0.13 °C

## CCS(=O)(=O)N1CCN(c2ccc(Nc3ncc(C(N)=O)c(NC4CC4)n3)cc2)CC1
[1]
  thermal shift delta Tm: 1.82 °C
[2]
  thermal shift delta Tm: 9.2 °C
[3]
  thermal shift delta Tm: 11.7 °C
[4]
  thermal shift delta Tm: 0.7 °C
[5]
  thermal shift delta Tm: 3.56 °C
[6]
  thermal shift delta Tm: 2.04 °C
[7]
  thermal shift delta Tm: 5.15 °C
[8]
  thermal shift delta Tm: 0.57 °C
[9]
  thermal shift delta Tm: 1.36 °C
[10]
  thermal shift delta Tm: 1.17 °C

## Cc1cccc(Nc2nc(NC3CCCCC3N)ncc2C(N)=O)c1 (stereo not given)
[1]
  thermal shift delta Tm: 0.83 °C
[2]
  thermal shift delta Tm: 7.79 °C
[3]
  thermal shift delta Tm: 5.17 °C
[4]
  thermal shift delta Tm: 0.36 °C
[5]
  thermal shift delta Tm: 2.02 °C
[6]
  thermal shift delta Tm: 0.63 °C
[7]
  thermal shift delta Tm: 6.85 °C
[8]
  thermal shift delta Tm: 0.81 °C
[9]
  thermal shift delta Tm: 1.04 °C
[10]
  thermal shift delta Tm: 0.47 °C

## COc1cc2ncnc(Nc3cccc(Cl)c3)c2cc1OC [AG-1478 (Tyrphostin AG-1478)]
[1]
  thermal shift delta Tm: 0.54 °C
[2]
  thermal shift delta Tm: 10.9 °C
[3]
  thermal shift delta Tm: 0.02 °C
[4]
  thermal shift delta Tm: 0.3 °C
[5]
  thermal shift delta Tm: 0.62 °C
[6]
  thermal shift delta Tm: 0.52 °C
[7]
  thermal shift delta Tm: 5.45 °C
[8]
  thermal shift delta Tm: 0.8 °C
[9]
  thermal shift delta Tm: 0.35 °C
[10]
  thermal shift delta Tm: 0.01 °C
